Data from the supplement of paper PMC11732987, “Enantioselective OTUD7B fragment discovery through chemoproteomics screening and high-throughput optimisation” (Communications Chemistry, 2025).

Experiments:
Test in all cases: log2 ratio of Biotin-Ahx-Ub-VS probe labelling (fragment/DMSO); higher = less target engagement (more negative = stronger competition), active = hit call of the paper (q ≤ 0.05, log2 ratio ≤ -1)
Conditions in all cases: compound concentration: 200 uM; treatment time: 3 h
OTUD6B = target: T1, OTUD6B (UniProt Q8N6M0)
T1 sequence (whole entry): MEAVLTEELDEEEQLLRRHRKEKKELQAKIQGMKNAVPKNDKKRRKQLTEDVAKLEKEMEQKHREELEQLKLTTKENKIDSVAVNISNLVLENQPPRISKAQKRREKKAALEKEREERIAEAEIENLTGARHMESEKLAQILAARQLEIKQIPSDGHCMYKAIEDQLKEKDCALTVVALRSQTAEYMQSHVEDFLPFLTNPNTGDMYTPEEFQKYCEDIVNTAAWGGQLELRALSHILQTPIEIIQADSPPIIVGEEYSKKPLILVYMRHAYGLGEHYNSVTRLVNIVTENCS
Summary of the method: (§1)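 Average log2 ratios of fragment over vehicle were obtained by unpaired t-test from global-median-normalised Spectronaut label-free quantities. Proteins with ≥2 unique peptides were included. HEK293T lysate (495 µg per sample) was treated in triplicate with fragment at 200 µM or vehicle for 3 h, then with Biotin-Ahx-Ub-VS at 0.5 µM final for 1 h, and labelled DUBs were NeutrAvidin-enriched and run by diaPASEF LC-MS/MS.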

OTUD7B = target: T2, OTUD7B (UniProt Q6GQQ9)
T2 sequence (whole entry): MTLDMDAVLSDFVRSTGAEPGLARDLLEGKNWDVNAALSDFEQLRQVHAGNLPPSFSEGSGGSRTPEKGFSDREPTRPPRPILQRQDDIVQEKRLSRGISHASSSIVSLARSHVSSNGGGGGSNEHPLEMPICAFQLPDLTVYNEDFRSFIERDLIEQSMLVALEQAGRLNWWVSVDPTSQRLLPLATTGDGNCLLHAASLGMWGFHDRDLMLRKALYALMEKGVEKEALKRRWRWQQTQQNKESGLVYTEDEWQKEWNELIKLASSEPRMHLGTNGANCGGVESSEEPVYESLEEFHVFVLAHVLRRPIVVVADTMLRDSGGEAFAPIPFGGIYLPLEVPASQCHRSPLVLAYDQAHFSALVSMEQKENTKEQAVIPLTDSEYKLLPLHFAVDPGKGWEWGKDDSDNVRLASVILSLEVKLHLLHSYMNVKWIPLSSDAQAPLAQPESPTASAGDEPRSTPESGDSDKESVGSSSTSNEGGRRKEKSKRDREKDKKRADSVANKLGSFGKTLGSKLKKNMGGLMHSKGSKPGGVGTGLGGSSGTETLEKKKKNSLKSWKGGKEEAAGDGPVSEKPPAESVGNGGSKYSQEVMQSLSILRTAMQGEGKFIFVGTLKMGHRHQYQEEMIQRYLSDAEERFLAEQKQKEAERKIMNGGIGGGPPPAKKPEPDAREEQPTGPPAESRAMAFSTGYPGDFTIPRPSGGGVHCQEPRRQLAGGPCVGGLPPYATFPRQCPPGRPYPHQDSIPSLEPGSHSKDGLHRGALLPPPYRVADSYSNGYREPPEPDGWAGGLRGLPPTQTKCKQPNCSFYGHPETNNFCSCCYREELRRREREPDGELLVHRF
Summary of the method: as §1

PRPF8 = PRPF8 (UniProt Q6P2Q9)
Summary of the method: as §1

PSMD7 = target: T3, PSMD7 (UniProt P51665)
T3 sequence (whole entry): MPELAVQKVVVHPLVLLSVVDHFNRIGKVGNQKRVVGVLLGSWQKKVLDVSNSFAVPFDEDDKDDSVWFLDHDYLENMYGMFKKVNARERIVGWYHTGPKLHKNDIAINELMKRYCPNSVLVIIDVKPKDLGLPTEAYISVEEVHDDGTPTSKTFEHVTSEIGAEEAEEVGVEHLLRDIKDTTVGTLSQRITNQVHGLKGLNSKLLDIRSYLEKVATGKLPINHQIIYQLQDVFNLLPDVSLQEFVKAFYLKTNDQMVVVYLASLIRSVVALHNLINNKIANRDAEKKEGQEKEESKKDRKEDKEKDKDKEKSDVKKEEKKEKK
Summary of the method: as §1

UCHL1 = UCHL1 (UniProt P09936)
UCHL1, sequence (P09936 whole entry, looked up): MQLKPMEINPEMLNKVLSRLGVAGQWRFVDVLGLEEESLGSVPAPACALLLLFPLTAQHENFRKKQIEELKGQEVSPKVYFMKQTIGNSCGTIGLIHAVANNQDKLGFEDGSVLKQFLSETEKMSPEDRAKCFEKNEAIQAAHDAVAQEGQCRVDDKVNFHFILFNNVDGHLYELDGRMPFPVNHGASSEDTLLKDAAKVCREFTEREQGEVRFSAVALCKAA
Summary of the method: as §1

UCHL3 = target: T4, UCHL3 (UniProt P15374)
T4 sequence (whole entry): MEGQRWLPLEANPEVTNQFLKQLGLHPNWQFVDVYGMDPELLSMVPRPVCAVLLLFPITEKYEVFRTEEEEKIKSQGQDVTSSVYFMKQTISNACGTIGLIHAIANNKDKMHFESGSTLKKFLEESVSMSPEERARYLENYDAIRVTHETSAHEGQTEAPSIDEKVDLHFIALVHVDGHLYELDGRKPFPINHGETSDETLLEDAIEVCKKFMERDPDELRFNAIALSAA
Summary of the method: as §1

UCHL5 = target: T5, UCHL5 (UniProt Q9Y5K5)
T5 sequence (whole entry): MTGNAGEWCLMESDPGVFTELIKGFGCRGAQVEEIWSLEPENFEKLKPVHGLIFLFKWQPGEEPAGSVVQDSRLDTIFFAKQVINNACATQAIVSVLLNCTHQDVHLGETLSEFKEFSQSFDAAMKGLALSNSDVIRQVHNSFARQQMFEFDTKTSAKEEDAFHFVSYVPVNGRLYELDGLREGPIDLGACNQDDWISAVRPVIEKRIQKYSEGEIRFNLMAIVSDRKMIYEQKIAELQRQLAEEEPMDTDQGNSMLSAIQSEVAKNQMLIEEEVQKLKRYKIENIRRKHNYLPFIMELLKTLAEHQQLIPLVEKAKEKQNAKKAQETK
Summary of the method: as §1

USP10 = USP10 (UniProt Q14694)
USP10, sequence (Q14694 whole entry): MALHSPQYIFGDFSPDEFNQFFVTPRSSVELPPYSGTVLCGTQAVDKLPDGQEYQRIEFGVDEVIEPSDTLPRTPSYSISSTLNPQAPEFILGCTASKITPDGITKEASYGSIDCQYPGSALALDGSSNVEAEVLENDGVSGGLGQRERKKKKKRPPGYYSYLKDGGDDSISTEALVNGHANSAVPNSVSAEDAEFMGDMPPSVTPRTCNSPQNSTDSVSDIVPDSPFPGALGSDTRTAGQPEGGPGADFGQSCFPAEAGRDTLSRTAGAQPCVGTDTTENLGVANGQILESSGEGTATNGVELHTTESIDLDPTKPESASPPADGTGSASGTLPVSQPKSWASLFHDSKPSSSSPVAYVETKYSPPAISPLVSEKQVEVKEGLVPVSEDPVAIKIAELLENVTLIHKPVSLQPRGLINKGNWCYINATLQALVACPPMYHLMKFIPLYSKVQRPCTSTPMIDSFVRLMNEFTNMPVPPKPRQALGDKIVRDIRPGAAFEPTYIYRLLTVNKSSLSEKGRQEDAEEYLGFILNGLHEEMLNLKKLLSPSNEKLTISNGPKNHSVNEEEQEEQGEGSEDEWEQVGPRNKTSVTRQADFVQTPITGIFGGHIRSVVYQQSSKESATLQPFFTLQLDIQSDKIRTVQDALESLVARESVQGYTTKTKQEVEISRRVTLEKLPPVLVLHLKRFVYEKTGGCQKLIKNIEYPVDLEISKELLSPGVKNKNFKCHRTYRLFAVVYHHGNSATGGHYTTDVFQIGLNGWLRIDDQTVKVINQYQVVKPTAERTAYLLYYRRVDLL
Summary of the method: as §1

USP15 = target: T6, USP15 (UniProt Q9Y4E8)
T6 sequence (whole entry): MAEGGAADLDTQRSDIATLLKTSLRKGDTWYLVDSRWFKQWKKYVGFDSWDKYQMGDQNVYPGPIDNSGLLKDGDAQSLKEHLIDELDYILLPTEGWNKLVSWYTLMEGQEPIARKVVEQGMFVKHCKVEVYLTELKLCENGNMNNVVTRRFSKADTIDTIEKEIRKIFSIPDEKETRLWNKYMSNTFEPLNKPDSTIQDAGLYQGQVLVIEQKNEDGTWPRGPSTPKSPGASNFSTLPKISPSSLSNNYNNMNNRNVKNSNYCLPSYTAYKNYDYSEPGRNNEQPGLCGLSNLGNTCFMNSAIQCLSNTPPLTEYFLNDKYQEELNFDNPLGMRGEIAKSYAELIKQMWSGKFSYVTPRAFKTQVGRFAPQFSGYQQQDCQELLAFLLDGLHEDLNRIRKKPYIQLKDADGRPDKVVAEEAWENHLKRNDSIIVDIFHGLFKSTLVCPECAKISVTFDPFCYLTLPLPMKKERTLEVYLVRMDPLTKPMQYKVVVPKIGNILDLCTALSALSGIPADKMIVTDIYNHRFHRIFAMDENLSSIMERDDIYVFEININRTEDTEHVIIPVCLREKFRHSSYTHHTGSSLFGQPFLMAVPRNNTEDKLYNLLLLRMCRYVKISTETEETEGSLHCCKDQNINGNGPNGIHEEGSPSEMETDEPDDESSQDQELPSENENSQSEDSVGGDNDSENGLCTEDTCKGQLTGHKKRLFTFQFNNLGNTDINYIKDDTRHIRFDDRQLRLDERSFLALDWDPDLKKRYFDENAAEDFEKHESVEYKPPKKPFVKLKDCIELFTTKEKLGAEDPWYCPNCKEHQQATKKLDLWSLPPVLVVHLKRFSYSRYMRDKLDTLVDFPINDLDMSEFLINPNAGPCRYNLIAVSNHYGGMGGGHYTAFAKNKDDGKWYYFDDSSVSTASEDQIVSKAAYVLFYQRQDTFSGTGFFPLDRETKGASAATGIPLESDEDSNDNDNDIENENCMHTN
Summary of the method: as §1

USP16 = USP16 (UniProt Q9Y5T5)
USP16, sequence (Q9Y5T5 whole entry, looked up): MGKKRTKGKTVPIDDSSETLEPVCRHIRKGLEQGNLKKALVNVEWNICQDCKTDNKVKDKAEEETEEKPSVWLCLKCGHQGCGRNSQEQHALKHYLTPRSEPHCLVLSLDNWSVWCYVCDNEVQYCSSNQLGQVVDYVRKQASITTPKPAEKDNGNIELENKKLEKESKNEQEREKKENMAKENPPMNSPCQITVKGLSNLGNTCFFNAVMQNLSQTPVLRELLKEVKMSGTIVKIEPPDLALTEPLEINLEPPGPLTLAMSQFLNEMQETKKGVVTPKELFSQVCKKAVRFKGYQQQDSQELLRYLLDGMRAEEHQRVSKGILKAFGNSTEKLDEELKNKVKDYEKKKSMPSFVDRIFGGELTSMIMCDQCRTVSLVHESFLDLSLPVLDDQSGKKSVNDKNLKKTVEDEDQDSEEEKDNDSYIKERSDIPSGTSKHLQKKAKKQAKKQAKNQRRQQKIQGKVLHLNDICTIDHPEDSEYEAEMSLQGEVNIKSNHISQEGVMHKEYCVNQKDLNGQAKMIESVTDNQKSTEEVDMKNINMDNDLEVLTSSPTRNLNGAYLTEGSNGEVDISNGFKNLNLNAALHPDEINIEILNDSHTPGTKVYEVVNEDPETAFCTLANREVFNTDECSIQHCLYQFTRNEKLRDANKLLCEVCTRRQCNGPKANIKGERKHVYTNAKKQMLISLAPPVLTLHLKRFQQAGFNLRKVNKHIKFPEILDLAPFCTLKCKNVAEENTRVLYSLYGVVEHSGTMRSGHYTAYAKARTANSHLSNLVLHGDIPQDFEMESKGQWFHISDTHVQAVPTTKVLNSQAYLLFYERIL
Summary of the method: as §1

Measured: log2 ratio of Biotin-Ahx-Ub-VS probe labelling

Cc1ccc(CC(CO)CNC(=O)CCl)cc1 (stereo not given)
inactive: OTUD6B -0.264 | PRPF8 -0.059 | PSMD7 -0.169 | UCHL3 -0.121 | UCHL5 -0.474 | USP10 -0.0682 | USP15 -0.199 | USP16 0.217
active: OTUD7B -1.12 | UCHL1 -1.92
